T1: RBFOX1 RRM (Homo sapiens, UniProt Q9NWB1 109-208)
T1 sequence: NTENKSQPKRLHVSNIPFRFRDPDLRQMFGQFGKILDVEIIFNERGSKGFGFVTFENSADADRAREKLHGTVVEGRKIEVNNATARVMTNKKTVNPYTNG

B1: CAGCUCA (DNA:RNA)
RNA: GGGAGACCGGAAUUCAGAUUGUCCCAGCUCAUUAAAUCCCGUCGUAGCCACCA
DNA 1: CAATCTGAATTCCGGTCTCCC
DNA 2: TGGTGGCTACGACGGGATT
B2: GUAUCUG (DNA:RNA)
RNA: GGGAGACCGGAAUUCAGAUUGUCCGUAUCUGUUAAAUCCCGUCGUAGCCACCA
DNA 1: CAATCTGAATTCCGGTCTCCC
DNA 2: TGGTGGCTACGACGGGATT
B3: AAUGCCC (DNA:RNA)
RNA: B1 RNA with C25A, G27U, C28G, U29C, A31C
DNA 1: CAATCTGAATTCCGGTCTCCC
DNA 2: TGGTGGCTACGACGGGATT
B4: UGAACGA (DNA:RNA)
RNA: B2 RNA with G25U, U26G, U28A, U30G, G31A
DNA 1: CAATCTGAATTCCGGTCTCCC
DNA 2: TGGTGGCTACGACGGGATT
B5: CUAGAGG (DNA:RNA)
RNA: B2 RNA with G25C, U28G, C29A, U30G
DNA 1: CAATCTGAATTCCGGTCTCCC
DNA 2: TGGTGGCTACGACGGGATT
B6: UAGCGUU (DNA:RNA)
RNA: B1 RNA with C25U, U29G, C30U, A31U
DNA 1: CAATCTGAATTCCGGTCTCCC
DNA 2: TGGTGGCTACGACGGGATT
B7: UGACAAC (DNA:RNA)
RNA: B1 RNA with C25U, A26G, G27A, U29A, C30A, A31C
DNA 1: CAATCTGAATTCCGGTCTCCC
DNA 2: TGGTGGCTACGACGGGATT
B8: AACUUUA (DNA:RNA)
RNA: B1 RNA with C25A, G27C, C28U, C30U
DNA 1: CAATCTGAATTCCGGTCTCCC
DNA 2: TGGTGGCTACGACGGGATT
B9: GCUGUCG (DNA:RNA)
RNA: B1 RNA with C25G, A26C, G27U, C28G, A31G
DNA 1: CAATCTGAATTCCGGTCTCCC
DNA 2: TGGTGGCTACGACGGGATT
B10: GCUGCUG (DNA:RNA)
RNA: B2 RNA with U26C, A27U, U28G
DNA 1: CAATCTGAATTCCGGTCTCCC
DNA 2: TGGTGGCTACGACGGGATT
B11: UGAGGAG (DNA:RNA)
RNA: B2 RNA with G25U, U26G, U28G, C29G, U30A
DNA 1: CAATCTGAATTCCGGTCTCCC
DNA 2: TGGTGGCTACGACGGGATT
B12: UGUCCGU (DNA:RNA)
RNA: B1 RNA with C25U, A26G, G27U, U29C, C30G, A31U
DNA 1: CAATCTGAATTCCGGTCTCCC
DNA 2: TGGTGGCTACGACGGGATT
B13: GUCCUGU (DNA:RNA)
RNA: B1 RNA with C25G, A26U, G27C, C30G, A31U
DNA 1: CAATCTGAATTCCGGTCTCCC
DNA 2: TGGTGGCTACGACGGGATT
B14: UGCUGAG (DNA:RNA)
RNA: B2 RNA with G25U, U26G, A27C, C29G, U30A
DNA 1: CAATCTGAATTCCGGTCTCCC
DNA 2: TGGTGGCTACGACGGGATT
B15: UGAGUUG (DNA:RNA)
RNA: B2 RNA with G25U, U26G, U28G, C29U
DNA 1: CAATCTGAATTCCGGTCTCCC
DNA 2: TGGTGGCTACGACGGGATT
B16: UGUGGUG (DNA:RNA)
RNA: B2 RNA with G25U, U26G, A27U, U28G, C29G
DNA 1: CAATCTGAATTCCGGTCTCCC
DNA 2: TGGTGGCTACGACGGGATT
B17: GCUGUUG (DNA:RNA)
RNA: B2 RNA with U26C, A27U, U28G, C29U
DNA 1: CAATCTGAATTCCGGTCTCCC
DNA 2: TGGTGGCTACGACGGGATT

Substitutions are numbered along the chain they refer to; changes in the protein carry UniProt numbers. The full ranking holds about 16,000 sequences; the median of “ka relative to ugcaugu” is about 0.0091, and the highest 2% start at about 0.032. The entries come from a sample that favours the highest values as a whole.

The target of this assay is T1, RBFOX1 RRM. The experiment in a line: EMSA; HiTS-Eq, 1 nM pool, 10 min; buffer printed only for the single-RNA assays: 10 mM Tris pH 7.5, 150 mM NaCl, 3.4 mM EDTA, 0.001% NP-40, 30 C. The settings on record: tags: His6 N-terminal (pET28a); label: 5' 32P. The procedure, abridged: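 Purified RbFox RRM, wild type or mutant, was incubated for 10 min in 50 µL with 1 nM of a 5′-radiolabelled RNA pool carrying 7 randomized nucleotides, whose flanks were annealed to DNA oligonucleotides, over a series of increasing protein concentrations. Unbound RNA was resolved on 8% native PAGE, cut out, reverse-transcribed, barcoded by PCR and sequenced on an Illumina HiSeq 2500. Relative association constants were derived from changes in read counts for each RNA species versus the control reaction and normalised to the cognate motif.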
(A gel shift assay detects complexes by their altered migration in electrophoresis.)
As for B1, the binding signal is 0.00282 KA relative to UGCAUGU.
With B2 the figure was 0.015 KA relative to UGCAUGU; with B3, 0.00474 KA relative to UGCAUGU.
As to B4, the binding signal is 0.0199 KA relative to UGCAUGU.
As to B5, the binding signal was 0.00494 KA relative to UGCAUGU.
For B6 the value was 0.0117 KA relative to UGCAUGU.
For B7, the binding signal is 0.00863 KA relative to UGCAUGU.
As for B8, the binding signal was 0.000524 KA relative to UGCAUGU.
On to B9, for which the binding signal was 0.0197 KA relative to UGCAUGU.
For B10, the binding signal was 0.0323 KA relative to UGCAUGU.
Regarding B11, the binding signal was 0.0109 KA relative to UGCAUGU.
With B12 the figure was 0.0131 KA relative to UGCAUGU; with B13, 0.0155 KA relative to UGCAUGU.
B14: the binding signal was 0.0319 KA relative to UGCAUGU.
In the case of B15, the binding signal is 0.0276 KA relative to UGCAUGU.
With B16, the binding signal is 0.0376 KA relative to UGCAUGU.
Consider B17, for which the binding signal was 0.028 KA relative to UGCAUGU.

Source of the values: article PMC9911399, “Two distinct binding modes provide the RNA-binding protein RbFox with extraordinary sequence specificity”.
